# Measured potencies and affinities stand elsewhere. The source made the active and inactive calls.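 The calls were made as follows: active = fitted half-maximal dose no more than twice the top valid tested dose, for compounds that lower signal; inconclusive = fit invalid, or curve flat with activity between -70 and -30; inactive = potency past limit, curve flat within ±30, or signal increasing.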
# Biological target: NAD-dependent protein deacylase sirtuin-5, mitochondrial (Homo sapiens) (UniProt Q9NXA8)
# Experiment: blockers of sirtuin-5 peptide desuccinylation – biochemical, fluorescence imaging, cherry-pick, set 6, dose response (AID 720597);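 also: lower AMC signal can also come from blocking the trypsin step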
# Details: Purified SirT5, succinyl-peptide-AMC/trypsin fluorescence; series mostly up to 15 µM
# NAD-dependent protein deacylase sirtuin-5, mitochondrial (Homo sapiens), sequence (Q9NXA8 whole entry, looked up): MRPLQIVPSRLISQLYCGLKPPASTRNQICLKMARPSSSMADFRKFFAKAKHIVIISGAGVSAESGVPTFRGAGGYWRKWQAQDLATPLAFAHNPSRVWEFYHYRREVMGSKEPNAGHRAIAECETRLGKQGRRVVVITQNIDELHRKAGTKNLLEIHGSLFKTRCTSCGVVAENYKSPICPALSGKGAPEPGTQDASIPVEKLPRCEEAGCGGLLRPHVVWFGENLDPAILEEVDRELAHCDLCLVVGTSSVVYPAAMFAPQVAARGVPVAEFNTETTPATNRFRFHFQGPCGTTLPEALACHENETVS
row,SMILES,outcome
1,COCC(=O)N1[C@H](CO)[C@@H](c2ccccc2)C12CN(Cc1cc(F)ccc1F)C2,inactive
2,Cc1ccc(S(=O)(=O)N[C@@H]2CC[C@@H](CC(=O)N3CCN(c4ccccc4)CC3)O[C@@H]2CO)cc1,inactive
3,C[C@@H]1CN([C@H](C)CO)C(=O)c2cc(NS(=O)(=O)c3ccc(Cl)cc3)ccc2O[C@H]1CN(C)Cc1ccc2c(c1)OCO2,inactive
4,C[C@H](CO)N1C[C@H](C)[C@H](CN(C)S(=O)(=O)c2ccc(Cl)cc2)OCCCC[C@H](C)Oc2ccc(NS(=O)(=O)c3ccc(F)cc3)cc2C1=O,inactive
5,O=C(C1CCOCC1)N1CC2(C1)[C@@H](c1ccccc1)[C@@H](CO)N2CCC(F)(F)F,inactive
6,C[C@@H]1CN([C@H](C)CO)C(=O)Cc2cc(NC(=O)Cc3cn(C)c4ccccc34)ccc2O[C@@H]1CN(C)C,inactive
7,Cc1cccc(S(=O)(=O)N2CCCCN3[C@@H](CO)[C@H](c4ccc(-c5ccccc5)cc4)[C@@H]3C2)c1,inactive
8,O=C(N[C@H]1C=C[C@H](CC(=O)N2CCOCC2)O[C@H]1CO)c1ccccn1,inactive
9,C[C@@H]1CN([C@H](C)CO)S(=O)(=O)c2ccc(C#Cc3ccc(F)cc3)cc2O[C@@H]1CN(C)S(=O)(=O)c1ccc(F)cc1,inactive
10,CC(C)NC(=O)NCC[C@H]1CC[C@@H](NS(=O)(=O)c2ccc(-c3ccccc3)cc2)[C@H](CO)O1,inactive
11,COc1ccc(CN(C)C[C@H]2OCCCC[C@@H](C)Oc3ccc(NC(=O)NC4CCCCC4)cc3C(=O)N([C@H](C)CO)C[C@H]2C)cc1,inactive
12,O=C(Nc1ccccc1F)N1CC(=O)N2[C@H](C1)[C@@H](c1ccc(C#CC3CCCC3)cc1)[C@@H]2CO,inactive
13,C[C@@H]1CN([C@@H](C)CO)C(=O)Cc2cc(NS(=O)(=O)c3ccc(F)cc3)ccc2O[C@@H]1CN(C)C(=O)NC1CCCCC1,inactive
14,C[C@@H]1CN([C@H](C)CO)C(=O)c2cccc(NC(=O)c3ccncc3)c2O[C@@H]1CN(C)S(C)(=O)=O,inactive
15,Cc1noc(C)c1NC(=O)Nc1ccc2c(c1)C(=O)N([C@H](C)CO)C[C@@H](C)[C@@H](CN(C)Cc1ccc(C(=O)Nc3ccccc3N)cc1)O2,inactive
16,Cc1ccc(S(=O)(=O)N(C)C[C@H]2OCCCC[C@@H](C)Oc3ccc(NS(=O)(=O)c4ccc(Cl)cc4)cc3C(=O)N([C@@H](C)CO)C[C@H]2C)cc1,inactive
17,CN(C[C@H]1[C@@H](c2ccc(C3=CCCC3)cc2)[C@@H](CO)N1CCC(F)(F)F)S(C)(=O)=O,inactive
18,CNC[C@@H]1Oc2ccc(NC(=O)Nc3ccc(F)cc3)cc2CC(=O)N([C@@H](C)CO)C[C@H]1C,inactive
19,O=C(C[C@@H]1C[C@@H]2c3cc(NC(=O)NC4CCCCC4)ccc3O[C@@H]2[C@H](CO)O1)NCCc1ccccc1,inactive
20,COc1ccc(S(=O)(=O)Nc2ccc3c(c2)CC(=O)N([C@H](C)CO)C[C@H](C)[C@@H](CN(C)CC2CCCCC2)O3)cc1,inactive
21,C[C@H]1CN([C@@H](C)CO)C(=O)c2cc(NC(=O)CCCCCC(=O)Nc3ccccc3N)ccc2O[C@H]1CN(C)Cc1ccc(Cl)c(Cl)c1,inactive
22,C[C@@H]1CCCCO[C@@H](CN(C)C(=O)Cc2ccccc2)[C@@H](C)CN([C@@H](C)CO)C(=O)c2cc(NC(=O)Nc3ccc(F)cc3)ccc2O1,inactive
23,C[C@@H]1CN([C@H](C)CO)C(=O)c2cc(NS(=O)(=O)c3ccc(Cl)cc3)ccc2O[C@@H](C)CCCCO[C@@H]1CN(C)Cc1ccccc1,inactive
24,COc1ccc([Si](C)(C)[C@@H]2[C@@H](CCO)O[C@]3(C(=O)N(Cc4cccc(NC(C)=O)c4)c4ccccc43)[C@H]2C)cc1,inactive
25,CCCC#Cc1ccc([C@H]2[C@@H](CO)N3CCCCN(S(=O)(=O)Cc4ccccc4)C[C@@H]23)cc1,inactive
26,CCCNC(=O)N1[C@@H](CO)[C@@H](c2ccccc2)C12CN(C(=O)CC1CC1)C2,inactive
27,O=C(CCN1CCCCC1)N[C@H]1CC[C@@H](CCn2cc(-c3ccc(F)cc3)nn2)O[C@H]1CO,inactive
28,C[C@H](CO)N1C[C@H](C)[C@@H](CN(C)Cc2ccccc2F)Oc2cc(C#CC3CC3)ccc2S1(=O)=O,inactive
29,COc1ccc(S(=O)(=O)N(C)C[C@@H]2Oc3ccc(NC(=O)CCC(F)(F)F)cc3C(=O)N([C@H](C)CO)C[C@H]2C)cc1,inactive

# — PubChem BioAssay AID720597 (Broad Institute, 2013)
